Laboratory results reported in the supplement of paper PMC8866396.
± gives the standard deviation of the averaged measurements.

Test system: IL-6-GFP PC-9
Experiment: cell viability (CCK-8 OD) relative to DMSO control (fraction of control); higher = more viable cells
Conditions: compound concentration: 10 uM; treatment time: 48 h
How it was run: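 In 96-well plates, 3000 cells/well of PC-9 or PC-9GR lung cancer cells with lentiviral IL-6-GFP overexpression received each compound of a purchased 510-compound library at a final 10 μM for 48 h. Viability, measured by CCK-8 absorbance, is each well's optical density relative to the vehicle control well. Data come from two independent replicates.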

| Structure (SMILES) | cell viability |
| --- | --- |
| O=C(O)c1ccccc1OP(=O)(O)O [Fosfosal] | 1.01 ± 0.21 |
| Cc1cc2c(C(N)=O)cccc2n1-c1nc2c(c(NCc3ccccc3)n1)COCC2 | 0.261 ± 0.0057 |
| NC(=S)N/N=C/c1ncccc1N [Triapine] | 0.287 ± 0.024 |
| COc1cc(C2c3cc4c(cc3C(OC3OC5COC(c6cccs6)OC5C(O)C3O)C3COC(=O)C23)OCO4)cc(OC)c1O (configuration not stated) [Teniposide] | 0.121 ± 0.035 |
| COc1ccc2c(c1)nc(S(=O)Cc1ncc(C)c(OC)c1C)[n]2[Na] (configuration not stated) [Omeprazole Sodium] | 0.963 ± 0.16 |
| CCOC(=O)N1CCC(=C2c3ccc(Cl)cc3CCc3cccnc32)CC1 [Loratadine] | 0.934 ± 0.18 |
| CNC(=O)C(NC(=O)C(CC(C)C)C(O)C(=O)NO)C(C)(C)C (configuration not stated) [Marimastat (BB-2516)] | 1.14 ± 0.19 |
